DT40 TDP1 CPT = qHTS for Inhibitors of human tyrosyl-DNA phosphodiesterase 1 (TDP1): qHTS in cells in presence of CPT; chicken DT40 Tdp1-/-;hTDP1 cells + 20 nM CPT, ATP luminescence, 48 h; hit rate 12% among 420,000; Potency, µM (top dose mostly 46.2 µM), inactives show at the highest dose activity change, negative = growth inhibition, actives largely listed as inhibitors; AID 686979, 2013; also: nearly all actives have a fitted effect of over 55% in size
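Cell growth measured by CellTiter-Glo luminescence after a minimum 48 h, 37 C compound exposure with 20 nM CPT in Tdp1-knockout DT40 cells stably expressing hTDP1, seeded 400/well; qHTS titration format.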
TDP1 inh = qHTS Assay for Inhibitors of Tyrosyl-DNA Phosphodiesterase (TDP1); Tyrosyl-DNA phosphodiesterase 1 (Homo sapiens), Q9NUW8; hit rate 0.28% among 350,000; Potency, µM (titrated, usually from 130 µM), for inactives: at the top dose activity change, negative = inhibition, hits mostly inhibitors; recombinant TDP1, AlphaScreen DNA substrate cleavage; also: nearly all actives have a fitted effect of over 40% in size
Target sequence (Q9NUW8 whole entry, looked up): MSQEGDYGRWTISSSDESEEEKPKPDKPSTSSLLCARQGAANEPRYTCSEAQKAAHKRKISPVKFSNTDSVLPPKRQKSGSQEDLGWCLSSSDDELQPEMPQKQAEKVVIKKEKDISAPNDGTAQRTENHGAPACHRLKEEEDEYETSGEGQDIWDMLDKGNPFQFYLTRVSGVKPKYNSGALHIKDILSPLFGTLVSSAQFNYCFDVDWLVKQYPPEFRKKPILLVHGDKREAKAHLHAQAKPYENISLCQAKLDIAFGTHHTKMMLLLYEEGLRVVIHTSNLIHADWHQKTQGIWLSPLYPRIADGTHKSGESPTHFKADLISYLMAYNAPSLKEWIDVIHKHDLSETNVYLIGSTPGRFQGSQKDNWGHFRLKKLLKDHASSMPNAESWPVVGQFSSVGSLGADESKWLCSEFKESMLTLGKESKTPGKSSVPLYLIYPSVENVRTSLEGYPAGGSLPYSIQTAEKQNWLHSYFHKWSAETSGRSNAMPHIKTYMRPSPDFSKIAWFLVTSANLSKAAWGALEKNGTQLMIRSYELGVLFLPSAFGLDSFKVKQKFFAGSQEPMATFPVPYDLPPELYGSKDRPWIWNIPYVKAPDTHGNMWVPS
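Tdp1 1 nM final; 15 min RT w/ cpd; substrate 15 nM, 5 min; beads 10 ug/ml, 10 min; AlphaScreen read. Neg ctrl: no enzyme.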
VP16 counter = VP16 counterscreen qHTS for inhibitors of ROR gamma transcriptional activity. Drosophila S2 Gal4-VP16 UAS-luciferase, luminescence, 20 h. hit rate 3.5% among 310,000. Potency, µM (top dose mostly 53.6 µM), inactives show top-dose activity, negative = inhibition, hits mostly inhibitors;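 also: Gal4-VP16 expression switched on by copper sulfate through the metallothionein promoter; nearly all actives have a fitted effect of over 50% in size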
RORgamma inh = qHTS for inhibitors of ROR gamma transcriptional activity. Potency, µM (titrated, usually from 53.6 µM), without a hit: at the highest dose activity change, negative = inhibition, hits mostly inhibitors. AID 2551, 2010. Drosophila S2 Gal4-RORgamma UAS-luciferase reporter, 20 h. hit rate 5.4% among 310,000. Nuclear receptor ROR-gamma (Mus musculus), P51450; also: nearly all actives have a fitted effect of over 60% in size
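Stable Schneider cell line, Gal4 DNA-binding domain fused to ROR gamma, UAS-luciferase. Cmpd 1 hr RT → CuSO4 700 uM final → 20 hr RT → luciferase reagent 10 min → luminescence.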
TDP1 cell noCPT = qHTS for Inhibitors of human tyrosyl-DNA phosphodiesterase 1 (TDP1): qHTS in cells in absence of CPT; hit rate 15% among 420,000; Potency, µM (doses to about 46.2 µM), inactives show top-dose activity change, negative = growth inhibition, actives largely listed as inhibitors; DT40 Tdp1-/- hTDP1 cells, no CPT, ATP luminescence, 48 h; also: nearly all actives have a fitted effect of over 55% in size
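A cellular qHTS used chicken DT40 cells lacking endogenous Tdp1 but carrying stably transfected human TDP1. Compounds were applied without camptothecin, and cell growth kinetics were judged by ATP-dependent luminescence after ≥48 hr.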
* marks the source's active call; other numbers are inactive results; ? = inconclusive; · = no result given; [ ] = remark or other dose. Most compounds without a hit are left out; they make up all but 19% or so of the library. Calls follow the shape of the dose curve; as a rule, active = well fitted curve in the direction sought with a large enough effect; inconclusive = small, poorly fitted or top-dose-only effect, or another doubt; inactive = no such curve, though single readings can be large; an effect the other way counts as inactive or inconclusive. % is scaled to controls: 0 for no effect and ±100 for the full control effect; potency is read from the fitted curve at half-maximal effect.

SMILES	DT40 TDP1 CPT	TDP1 inh	VP16 counter	RORgamma inh	TDP1 cell noCPT
CCOc1ccccc1N1CCN(C(=S)NC(=O)C23CC4CC(CC(C4)C2)C3)CC1	18µM*	5%	3.5µM*	3.5µM*	16µM*
COc1ccccc1NC(=O)c1c(C)cc(=O)oc1C	-15%	2%	0%	-33%	-14%
COc1ccc(C(=O)c2c3ccc([N+](=O)[O-])cc3[n+]([O-])n2CCCC(N)=O)cc1	9.2µM*	3%	·	·	21µM*
Cc1cc(C)c(NC(=O)CSc2ncc3c(n2)-c2cc(Cl)ccc2N(C)S3(=O)=O)c(C)c1	0.16µM*	3%	·	·	0.046µM*
CC(C)N=C(NS(=O)(=O)c1ccccc1)C(Cl)(Cl)Cl	2.9µM*	-3%	?	7.1µM*	2.9µM*
Cc1[nH]nc2nc(SCC(=O)NCCC3=CCCCC3)n(-c3ccc(Br)cc3)c(=N)c12	12µM*	3%	?	?	8.2µM*
CCN(CC)C(c1ccc(C)cc1)c1nnnn1C1CCCCC1 (stereo not given)	?	-5%	-1%[0.365 µM]	4%	18µM*
COc1ccc(NC(=O)COc2ccccc2Cl)cc1S(=O)(=O)N1CCCCC1	?	4%	·	·	-15%
COc1cccc(N2CCN(C(=O)c3cc4c(=O)oc5ccc(C)cc5c4s3)CC2)c1	?	8%	·	·	?
O=C(NC(NNc1ccc([N+](=O)[O-])cc1)(C(F)(F)F)C(F)(F)F)c1ccc(Cl)cc1	?	4%	?	16µM*	29µM*
Cn1ncc(N)c1C(=O)Nc1cccc(C(F)(F)F)c1	-27%	0%	-5%	27%	?
CCOc1ccccc1OCCCC(=O)N1CCN(S(=O)(=O)c2ccc(C)cc2)CC1	?	4%	2%	-27%	?
O=c1n(Cc2ccccc2Cl)c2sc3c(c2c2ncnn12)CCCC3	?	10%	13%	-31%	?
O=C(Nc1nn[nH]n1)c1ccc(S(=O)(=O)N2CCCCC2)cc1	-8%	6%	0%	-9%	1%
O=C(c1ccc(F)cc1)C1CCN(S(=O)(=O)c2ccccc2)CC1	10%	1%	-9%	11%	4%
CC(C)OCCCN1C(=O)c2[nH]nc(-c3ccccc3O)c2C1c1cccc(OCc2ccccc2)c1 (stereo not given)	10µM*	4%	·	·	?
CN(C)S(=O)(=O)c1ccc(C(=O)Nc2nnc(SCC(=O)N3CCOCC3)s2)cc1	-12%	·	·	·	-7%
CC(C)C[C@@H](CC(=O)N[C@@H](CCC(=O)O)CC(=O)O)NC(=O)[C@@H]1CNCC[C@H]1NC(=O)C[C@@H](NC(=O)C[C@H](Cc1c[nH]c2ccccc12)NC(=O)[C@@H]1CCCC[C@H]1N)C(C)C	·	3%	-11%	20%	·
Cc1ccc(-c2nc(-c3cc4cccc(OCc5ccc(F)cc5)c4oc3=O)no2)cc1	?	3%	·	·	18µM*
NC(=O)[C@@H]1CC2(CC(c3cccc(NC(=O)COc4ccc(Cl)cc4)c3)=NO2)CN1C(=O)COc1ccc(Cl)cc1 (stereo not given in full)	?	7%	-12%	38%	12µM*
O=C(COC(=O)c1cc(Cl)ccc1Cl)Nc1ccc2[nH]c(=O)[nH]c2c1	4%	·	·	·	-27%
Cc1cccc(-n2ncc3c2CCCC3NC(=O)CN2CCOC2=O)c1C (stereo not given)	-1%	1%	2%	36%	8%
COc1cc(CN2CCN(CCCSc3cc(C(C)(C)C)c(O)c(C(C)(C)C)c3)CC2)cc(OC)c1OC	·	17%	?	-24%	·
Cc1cc2cc(CN(C(=O)C3CC3)C3CCCC3)c3nnnn3c2cc1C	?	3%	-12%	-19%	21µM*
COCCNc1ccc([N+](=O)[O-])cc1C(=O)Nc1cccc(C)n1	13µM*	3%	-20%	12%	?
SMILES	DT40 TDP1 CPT	TDP1 inh	VP16 counter	RORgamma inh	TDP1 cell noCPT
O=C(N[C@@H]1C/C=C\C[C@H](CC(=O)N(CCO)Cc2ccccc2)C(=O)N[C@@H](Cc2ccccc2)COC1=O)OCC1c2ccccc2-c2ccccc21	16µM*	0%	·	·	16µM*
O=C(CSc1nnc(CNC(=O)c2cccs2)o1)Nc1ccc2c(c1)OCO2	-12%	5%	3%	-27%	-17%
COc1ccc(-c2cc(C(=O)N(C)Cc3ccc(F)cc3)c3ccccc3n2)cc1OC	23µM*	·	·	·	?
CC(=O)c1cccc(N/C=C\C(=O)c2ccc(C)cc2)c1	-17%	5%	8.9µM*	2.2µM*	?
O=C(CCS(=O)(=O)c1ccccc1)Nc1nnc(C(F)(F)F)s1	?	·	16%	42%	13µM*
Cc1nnc(N2CCCC(C(=O)NCc3ccccc3)C2)c2nn(-c3ccccc3)c(C)c12 (stereo not given)	-8%	3%	·	·	-20%
C/C=C(\C)C(=O)NCCN1C2=NC[C@H](Cc3ccc(O)cc3)N2C[C@H]1Cc1ccc(O)cc1	4%	5%	-4%	22%	-20%
CCn1cc(C2=NC(c3ccccc3)CO2)c2ccccc21 (stereo not given)	?	-1%	-9%	10µM*	-18%
O=C(Oc1ccc(Cl)c2cccnc12)c1ccco1	?	6%	1.6µM*	0.89µM*	?
O=C(NN=C(Cc1ccccc1)Cc1ccccc1)c1ccccc1O	?	3%	?	3.5µM*	?
CC1Cc2ccccc2C(CCc2ccccc2)=N1 (stereo not given)	-30%	·	-5%	13µM*	?
CCOC(=O)Cc1csc(NC(=O)CSC2=NCCS2)n1	?	1%	-12%	30%	-30%
CCOc1ccc(-n2nc3ccc(NC(=O)c4ccc5c(c4)OCCO5)cc3n2)cc1	3.3µM*	0%	11µM*	10µM*	5.8µM*
C=CC[C@H](CC(=O)N(CCO)Cc1ccccc1)C(=O)N[C@@H](C)COC(=O)[C@@H](CC=C)Cc1ccc(F)cc1	16µM*	1%	·	·	?
Cc1cc(C)cc(OCC(=O)N2N=C(c3cccnc3)CC2(O)C(F)(F)F)c1 (stereo not given)	?	3%	-19%	-35%	?
COC(=O)CCC(=O)Nc1ccccc1C(=O)Nc1ccccc1	-4%	4%	-6%	2%	3%
COc1ccc(-c2csc(NC(=O)c3ccc(S(=O)(=O)N4CCc5ccccc5C4)cc3)n2)c(OC)c1	?	3%	-11%	11%	13µM*
COc1ccc(S(=O)(=O)N(CC(=O)Nc2ccc3c(c2)OCO3)c2ccccc2OC)cc1	21µM*	6%	-1%	44%	15µM*

Bioassay records (PubChem BioAssay)
